Unmarked numbers belong to inactive results. Activity calls are given as the source filed them. The rule behind the calls is not given here.

This assay deals with Estrogen receptor (Homo sapiens) (UniProt P03372). Put plainly: ERalpha ligand binders by competition, primary screen, cell-based, Cos7 ERalpha-GFP, flow cytometry (AID 1211).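 Note: 0% = DMSO vehicle wells and 100% = no E2-Alexa633 signal left.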 Particulars: fluorescent ligand competition, at 10 µM, hits give high values. (A flow cytometer gives signals particle by particle.)
Sequence of Estrogen receptor (Homo sapiens) (P03372 whole entry, looked up): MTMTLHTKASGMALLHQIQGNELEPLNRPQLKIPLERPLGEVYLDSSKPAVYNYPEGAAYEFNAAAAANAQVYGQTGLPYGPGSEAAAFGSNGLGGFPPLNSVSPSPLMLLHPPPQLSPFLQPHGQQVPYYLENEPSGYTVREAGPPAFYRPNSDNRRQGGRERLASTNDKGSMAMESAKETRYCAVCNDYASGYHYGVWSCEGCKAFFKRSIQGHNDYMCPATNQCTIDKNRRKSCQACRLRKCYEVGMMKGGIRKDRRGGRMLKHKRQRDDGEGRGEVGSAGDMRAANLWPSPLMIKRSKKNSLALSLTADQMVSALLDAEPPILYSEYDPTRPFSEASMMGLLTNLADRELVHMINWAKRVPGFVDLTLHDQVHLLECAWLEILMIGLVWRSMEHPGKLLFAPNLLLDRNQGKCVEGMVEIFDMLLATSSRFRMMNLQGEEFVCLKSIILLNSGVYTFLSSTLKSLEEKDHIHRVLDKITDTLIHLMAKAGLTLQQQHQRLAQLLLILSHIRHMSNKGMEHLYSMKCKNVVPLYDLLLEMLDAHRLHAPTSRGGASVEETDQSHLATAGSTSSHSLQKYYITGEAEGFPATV
Take `CCOc1ccccc1-c1nc(-c2ccc(NC(=O)c3ccc(Br)o3)cc2)no1`: the inhibition of ligand binding is 52%.
For the compound `O=C(c1cccs1)N1N=C(c2ccccc2)CC1c1ccc(O)cc1` (centres undefined), the inhibition of ligand binding is 21%.
On to `COc1cc2c3c(c1)/C(=C1/SC(NC(C)=O)=NC1=O)C(=O)N3C(C)(C)C=C2C`, for which the inhibition of ligand binding is 29%.
As for `COc1ccc(NS(=O)(=O)c2ccc3c(c2)[C@H]2C=CC[C@H]2[C@@H](c2ccc(C(=O)O)cc2)N3)cc1`, the figure is 100% (active); as for `O=C(Oc1cccc(-c2cnc3ccccc3n2)c1)c1ccco1`, 12%; as for `CCOc1cc2c(c([N+](=O)[O-])c1)NC(c1ccc(Cl)cc1)C1CC=CC21` (centres undefined), 0%.
For `O=C(O)c1ccc2c(c1)[C@@H]1C=CC[C@@H]1[C@H](c1ccccn1)N2`, the inhibition of ligand binding was 81% (active).
The same measure for `COCCCn1c(Cc2csc(Nc3cccc(Cl)c3)n2)nnc1SCC(=O)OC1CCCCC1`: 37%; for `CCOc1cc2c(cc1OCC)C(C(CC)CC)NCC2` (centres undefined): 0%.
For `O=c1cc(CSc2nnnn2-c2ccccc2)nc(Nc2ccc(F)cc2)[nH]1`, the inhibition of ligand binding was 26%.
The same measure for `Fc1ccc2c(c1)[C@H]1OCC[C@H]1[C@@H](c1ccco1)N2`: 34%; for `CCCCCCc1cc2c3c(c(=O)oc2cc1OCC(=O)OC)CCC3`: 0%.
Turning to `Cc1ccccc1-n1nc(-c2ccc(N)cc2)cc1N`, the inhibition of ligand binding is 7%.
The same measure for `C=C1c2ccc(OC)cc2NC(=O)N1c1ccccc1`: 4%; for `CSCCC(NC(=O)c1ccco1)C(=O)OCC(=O)Nc1sccc1C#N` (centres undefined): 4%; for `CCN(c1ccccc1)S(=O)(=O)c1ccc2[nH]cc(C(=O)NCCOC)c(=O)c2c1`: 22%.
With `CCCc1cc(=O)oc2c(C)c(OC3CCCCC3=O)ccc12` (centres undefined), the inhibition of ligand binding was 0%.
Regarding `O=[N+]([O-])c1ccc(Cl)c2c1C1C=CCC1C(c1ccccn1)N2` (centres undefined), the inhibition of ligand binding is 53%.
The same measure for `COc1cc(C2C3C(C)N(C)C(=O)N(C)C3N(C)C(=O)N2C)ccc1O` (centres undefined): 0%.
As for `COc1cc([N+](=O)[O-])cc2c1NC(c1ccc(Cl)cc1)C1CC=CC21` (centres undefined), the figure is 46%; as for `O=c1oc2cc(O)ccc2c2c1CCCC2`, 7%; as for `Oc1ccc(C=Nc2ccc(N3CCOCC3)cc2)c(O)c1`, 30%.
Take `COC(=O)c1ccc(C2Nc3ccc(/C(C)=N/NC(=O)C(OC)c4ccccc4)cc3C3C=CCC32)cc1` (centres undefined): the inhibition of ligand binding was 0%.
As for `CCNC(=O)c1ccc2c(c1)C1C3CCC(C3)C1C(c1ccccc1)N2` (centres undefined), the figure is 66% (active).
The same measure for `COc1cc([N+](=O)[O-])cc2c1NC(c1ccccc1Cl)C1CC=CC21` (centres undefined): 0%; for `COc1cc([N+](=O)[O-])cc2c1NC(c1ccccc1)C1CC=CC21` (centres undefined): 0%; for `CCCOc1cc2oc(=O)c3c(c2cc1CC)CCCC3`: 0%.
As for `CCc1cc2c3c(c(=O)oc2cc1OCC(=O)O)CCCC3`, the figure is 10%; as for `CC(C)C1CC(CCNCc2ccc3c(c2)OCO3)(c2ccccc2)CCO1` (centres undefined), 26%; as for `CC(=O)N1c2ccc3ccccc3c2C2C=CCC2C1c1ccc(Br)cc1` (centres undefined), 48%.
As for `O=[N+]([O-])c1cc(/C=N/N2CCN(C3c4ccccc4-c4ccccc43)CC2)ccc1Cl`, the inhibition of ligand binding is 21%.
For `COc1ccc(C2CC(=O)Nc3ccccc3S2(=O)=O)cc1OC` (centres undefined), the inhibition of ligand binding is 0%.
As to `O=C(CSc1nnc(-c2ccc(O)cc2)n1Cc1ccccc1)NNC(=O)c1ccc(Br)cc1`, the inhibition of ligand binding was 48%.
The same measure for `CCOC(=O)c1c(N)sc2c1CC(C)(C)NC2(C)C`: 8%; for `O=C(O)c1ccc2c(c1)C1C=CCC1C(c1cccc([N+](=O)[O-])c1)N2` (centres undefined): 72% (active).
The same measure for `COC(=O)c1ccc(OCc2c(C)noc2C)cc1`: 22%; for `CC1(C)Cc2[nH]c3ccccc3c2C(C)(C)N1`: 6%.
Turning to `Oc1ccc(-c2[nH]nc(-c3ccccc3)c2-c2nc3ccccc3[nH]2)cc1`, the inhibition of ligand binding is 33%.
As for `Cc1ccc(-n2cc3c(c(C#N)c2=N)CC(C)(C)CC3=O)cc1`, the figure is 35%.

For the origin of these results see PubChem BioAssay AID1211 (NMMLSC, 2008).
